Results on 40 compounds are retold here after ChEMBL document CHEMBL3433997, “St. Jude Leishmania screening dataset” (2016).

In one experiment the target is Solute carrier family 2, facilitated glucose transporter member 1 (Homo sapiens) (UniProt P11166). In words: ST_JUDE_LEISH: Cytotoxicity at 2uM final concentration against transgenic Leishmania Mexicana promastigotes LmGLUT1 that are glucose transport deficient and complemented with the human glucose transporter GLUT1. Activity is measured by DNA content using SYBR green in vitro. It counts as functional.
Chain of Solute carrier family 2, facilitated glucose transporter member 1 (Homo sapiens) (P11166 whole entry): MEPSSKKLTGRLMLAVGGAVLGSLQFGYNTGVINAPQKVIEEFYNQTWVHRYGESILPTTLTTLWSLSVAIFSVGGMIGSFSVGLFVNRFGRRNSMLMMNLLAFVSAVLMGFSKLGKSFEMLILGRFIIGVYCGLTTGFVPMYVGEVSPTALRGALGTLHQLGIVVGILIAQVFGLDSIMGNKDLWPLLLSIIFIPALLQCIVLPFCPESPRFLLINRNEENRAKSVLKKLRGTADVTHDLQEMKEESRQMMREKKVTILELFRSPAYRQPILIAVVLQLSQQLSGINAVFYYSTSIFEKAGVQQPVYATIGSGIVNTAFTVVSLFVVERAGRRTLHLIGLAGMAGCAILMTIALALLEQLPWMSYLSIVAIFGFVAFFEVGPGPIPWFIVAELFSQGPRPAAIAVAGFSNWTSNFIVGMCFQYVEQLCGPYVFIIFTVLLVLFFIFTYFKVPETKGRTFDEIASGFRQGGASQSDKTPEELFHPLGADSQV
Turning to `FC(F)(F)c1cccc(CNCC2CCN(CC3CCCCC3)CC2)c1`, the inhibition (in general, the relative decrease from the control value, in per cent) was -0.93%. Still for that read-out and setting: for `O=C(NC1CCN(Cc2ccccc2)CC1)c1ccc(-c2nc3cc4ccccc4cc3[nH]2)s1` the value was 3.9%; for `O=c1cc(NCC2(CNCc3cn(Cc4ccccc4)c4ccccc34)CCCCC2)[nH]c2ccccc12`, 4.81%; for `CC(C)CC(C)NC(=O)C1Cc2c([nH]c3cc(Cl)ccc23)C2(CCN(CCc3ccccc3)CC2)N1` (stereo unspecified), 6.97%. Same read-out and setting: as for `CCc1nc2nc(C)cc(Nc3ccc4c(c3)OCCO4)n2n1`, the figure is 2.89%. Still for that read-out and setting: for `Cc1cc(N/N=C/c2ccccc2[N+](=O)[O-])c2cc(F)ccc2n1` the value was 2.14%. As for `CN(C)CCN1CCN(Cc2ccc(-c3cccc(-c4nc5ccccc5[nH]4)c3)cc2)CC1`, the inhibition was -2.11%. In the case of `O=C(NCc1ccc(Cl)cc1)c1ccc(CN2CCCN(Cc3cccc(O)c3)CC2)cc1`, the inhibition came to 0.86%. On the same count and under the same terms, as for `CCn1cc(C(=O)O)c(=O)c2cc(F)c(N3CCN(S(=O)(=O)c4ccc(N)cc4)CC3)cc21`, the figure is 0.77%; as for `CCCC(C)NC(=O)[C@H](Cc1ccccc1)NC(=O)c1ccc(O)c(-c2ccc(OC)cc2)c1` (stereo partly specified), 4.38%. On the same count and under the same terms, for `CN(C)Cc1c(O)ccc2[nH]c(-c3ccc(F)cc3F)nc12` the value was 1.13%; for `CCOC(=O)c1c(NC(=O)c2ccccc2)sc2c(O)c(CNC3CCCCC3)ccc12`, -1.14%. Take `CN1CCN(Cc2ccc(-c3cc4c(Nc5ccc(OCc6cccc(F)c6)c(Cl)c5)ncnc4s3)[nH]2)CC1`: the inhibition stood at 12.7%.

For the compound `Cc1cc(Br)cnc1CCCCNC1=NC(=O)CN1C`, the inhibition is 0.57%.

Consider `CCCN1CCN(CCCCNc2c3ccccc3nc3ccccc23)CC1`, for which the inhibition was determined as 51.5%. On the same count and under the same terms, for `CC(=O)Nc1ccc(C(=O)Nc2cccc(-c3ccc(-c4nc5cc(C(F)(F)F)ccc5[nH]4)cc3)c2)cn1` the value was 2.59%. On the same count and under the same terms, for `CCCN(CCC)S(=O)(=O)c1ccc(C(=O)Nc2nc3ccc(-c4cc(=O)[nH]c(Nc5ccccc5Cl)n4)cc3[nH]2)cc1` the value was 4.09%; for `Cc1ccccc1C1CCN(C2CCC(NC(=O)c3ccc(-c4cc(C(F)(F)F)nn4C)s3)CC2)CC1` (stereo unspecified), 10.8%; for `COc1cc(NC(=O)c2c(-c3c(F)cccc3Cl)noc2C)c(OC)cc1Cl`, -2.64%. The same measure, in the same setting: for `COc1cc2c(cc1C(F)(F)F)N(C(=O)Nc1cccc(-c3ccc(CN(C)C)cc3)c1)CC2` the value was 22.1%; for `NCCCOc1cnc(-c2ccccc2)c2nc(-c3nonc3N)n(CCc3ccccc3)c12`, 4.6%. Regarding `Nc1nccc2ccc(Oc3ccncc3)cc12`, the inhibition was determined as 2.47%. Take `COc1ccc(-c2ccc(NC(=O)c3cccc(F)c3)cc2)cc1CN1CCCN(C)CC1`: the inhibition turned out to be 4.26%. Same read-out and setting: for `CC(C)NCc1ccc(-c2cccc(NC(=O)c3ccc(C#N)cc3)c2)cc1` the value was 6.75%; for `CCc1sc(N2CCN(C)CC2)nc1C(=O)NCCc1ccc(Cl)c(Cl)c1`, 4.62%; for `Cc1sc2ncnc(Sc3nc4ccccc4[nH]3)c2c1C`, 5.47%.

Another experiment has as its target Hexose transporter 1 (Plasmodium falciparum) (UniProt O97467). Briefly: ST_JUDE_LEISH: Cytotoxicity at 2uM final concentration against transgenic Leishmania Mexicana promastigotes LmPfHT that are glucose transport deficient and complemented with the Plasmodium falciparum hexose transporter. Activity is measured by DNA content using SYBR green in vitro. It counts as functional.
Turning to `ON=C1CCc2cc(-c3cc(-c4ccc(OC5CCNCC5)cc4)oc3-c3ccncc3)ccc21`, the inhibition was 3.53%. `COc1ccc(CC(=O)NC(CCCN2CCC(c3ccccc3)CC2)c2ccc(Cl)c(Cl)c2)cc1OC` (stereo unspecified): the inhibition is 2.2%.

With `COc1ccc(-c2nc(NC(=O)Cc3ccc4c(c3)OCCO4)sc2C)cc1`, the inhibition was 4.52%. Still for that read-out and setting: as for `Cc1ccc2[nH]ncc2c1N(CC1CCCCC1)c1ccnc(Nc2ccc(OCC(O)CN3CC=CCC3)cc2)n1` (stereo unspecified), the figure is 3.33%; as for `COc1ccc(NC(=O)CCNc2cc(C)nc(NCCc3ccc(F)cc3)n2)cc1`, 0.39%; as for `CC(C)(CNCc1ccccc1)c1nc(-c2ccc(Cl)c(O)c2)c(-c2ccncc2)[nH]1`, 4.73%. Take `CCN1CCc2c1cc(C(=O)N[C@@H](Cc1ccccc1)[C@H](O)CNC(C)(C)c1cccc(C(F)(F)F)c1)cc2N1CCCCS1(=O)=O`: the inhibition was -3.32%.

Regarding `Cc1ccc2nc(C)n(C3CCN(C(=O)C4(c5ccccc5)CC4)CC3)c2c1`, the inhibition was found to be 6.02%. The same measure, in the same setting: for `CN(C)C(=O)CC(=O)NCc1cccc(Cl)c1` the value was 6.27%. The same measure, in the same setting: for `O=C(NCc1cccc(F)c1)Nc1cccc(-c2cccc(-c3nc4cc(C(F)(F)F)ccc4[nH]3)c2)c1` the value was 2.8%; for `CC(C)(C)N1CCC(N(Cc2ccc(-c3ccc(C(F)(F)F)cc3)cc2)C(=O)Cn2c(CCc3cccc(F)c3F)cc(=O)c3ccccc32)CC1`, 0.14%; for `COc1ccc(-c2cnc3ccc(NCCCO)nn23)cc1OC`, 0.58%. Still for that read-out and setting: for `CC(=O)Nc1nc(C(=O)Nc2cccc(-c3ccc(-c4nc5cc(F)ccc5[nH]4)cc3)c2)cs1` the value was 1.38%; for `COCCOc1nc(N)nc2ncc(Cc3cc(OC)ccc3OC)c(C)c12`, 0.23%; for `FC(F)(F)c1cccc(CNCC2CCN(CC3CCCCC3)CC2)c1`, -0.13%. `O=C(NC1CCN(Cc2ccccc2)CC1)c1ccc(-c2nc3cc4ccccc4cc3[nH]2)s1`: the inhibition stood at 2.65%. On the same count and under the same terms, as for `O=c1cc(NCC2(CNCc3cn(Cc4ccccc4)c4ccccc34)CCCCC2)[nH]c2ccccc12`, the figure is 5.38%; as for `CC(C)CC(C)NC(=O)C1Cc2c([nH]c3cc(Cl)ccc23)C2(CCN(CCc3ccccc3)CC2)N1` (stereo unspecified), 7.27%; as for `CCc1nc2nc(C)cc(Nc3ccc4c(c3)OCCO4)n2n1`, 4.78%. Same read-out and setting: as for `Cc1cc(N/N=C/c2ccccc2[N+](=O)[O-])c2cc(F)ccc2n1`, the figure is 1.95%; as for `CN(C)CCN1CCN(Cc2ccc(-c3cccc(-c4nc5ccccc5[nH]4)c3)cc2)CC1`, -0.12%. Still for that read-out and setting: as for `O=C(NCc1ccc(Cl)cc1)c1ccc(CN2CCCN(Cc3cccc(O)c3)CC2)cc1`, the figure is 0.62%; as for `CCn1cc(C(=O)O)c(=O)c2cc(F)c(N3CCN(S(=O)(=O)c4ccc(N)cc4)CC3)cc21`, 0.41%.

For `CCCC(C)NC(=O)[C@H](Cc1ccccc1)NC(=O)c1ccc(O)c(-c2ccc(OC)cc2)c1` (stereo partly specified), the inhibition was 3.09%. `CN(C)Cc1c(O)ccc2[nH]c(-c3ccc(F)cc3F)nc12`: the inhibition was found to be 1.4%. Same read-out and setting: for `CCOC(=O)c1c(NC(=O)c2ccccc2)sc2c(O)c(CNC3CCCCC3)ccc12` the value was -0.58%.

For the compound `CN1CCN(Cc2ccc(-c3cc4c(Nc5ccc(OCc6cccc(F)c6)c(Cl)c5)ncnc4s3)[nH]2)CC1`, the inhibition worked out at 11.4%. Same read-out and setting: as for `Cc1cc(Br)cnc1CCCCNC1=NC(=O)CN1C`, the figure is -0.02%; as for `CCCN1CCN(CCCCNc2c3ccccc3nc3ccccc23)CC1`, 73.8%; as for `CC(=O)Nc1ccc(C(=O)Nc2cccc(-c3ccc(-c4nc5cc(C(F)(F)F)ccc5[nH]4)cc3)c2)cn1`, -0.8%.

Regarding `CCCN(CCC)S(=O)(=O)c1ccc(C(=O)Nc2nc3ccc(-c4cc(=O)[nH]c(Nc5ccccc5Cl)n4)cc3[nH]2)cc1`, the inhibition is 5.1%. Still for that read-out and setting: for `Cc1ccccc1C1CCN(C2CCC(NC(=O)c3ccc(-c4cc(C(F)(F)F)nn4C)s3)CC2)CC1` (stereo unspecified) the value was 9.92%; for `COc1cc(NC(=O)c2c(-c3c(F)cccc3Cl)noc2C)c(OC)cc1Cl`, -1.52%; for `COc1cc2c(cc1C(F)(F)F)N(C(=O)Nc1cccc(-c3ccc(CN(C)C)cc3)c1)CC2`, 10.2%. The same measure, in the same setting: for `NCCCOc1cnc(-c2ccccc2)c2nc(-c3nonc3N)n(CCc3ccccc3)c12` the value was 2%; for `Nc1nccc2ccc(Oc3ccncc3)cc12`, 3.29%.

Turning to `COc1ccc(-c2ccc(NC(=O)c3cccc(F)c3)cc2)cc1CN1CCCN(C)CC1`, the inhibition stood at 2.56%. Turning to `CC(C)NCc1ccc(-c2cccc(NC(=O)c3ccc(C#N)cc3)c2)cc1`, the inhibition is 4.9%.

`CCc1sc(N2CCN(C)CC2)nc1C(=O)NCCc1ccc(Cl)c(Cl)c1`: the inhibition stood at 3.9%. With `Cc1sc2ncnc(Sc3nc4ccccc4[nH]3)c2c1C`, the inhibition was found to be 8.07%.
